Test results published in PubChem BioAssay AID624483 (NMMLSC, 2012).
Screen size: about 360,000 compounds; about 11,000 (3.1%) were called active. Inconclusive results (about 2%) are left out. Many of the other results were omitted from the sample, so actives are more common in it than they were. A number with no mark means an inactive call. Rule as the data show it: active = fluorescence intensity above about 16000; inconclusive = no clear call, values can overlap the other calls; inactive = below that.

Assay: counter-screen for toxin protease inhibitors: compound fluorescence, primary screen, artefact control for toxin protease inhibitor project, biochemical, multiplex microsphere, HTS (AID 624483)
Details: compound autofluorescence counterscreen, microsphere flow cytometry; active compounds read high

Row | SMILES | fluorescence intensity
1 | Cc1nc2c(OCc3ccc(Cl)cc3)cccn2c1N(C)Cc1cccs1 | 3830
2 | CSc1ncnc2c1ncn2CCCNCC1CCCCC1 | 3580
3 | CCC(C)[C@H](NC(=O)N1c2ccccc2NC(=O)[C@@H]1C(C)C)C(=O)N[C@@H](Cc1ccccc1)C(=O)O (stereo partly specified) | 3920
4 | CC(=O)Nc1cnc(-c2ccc(O)cc2C)cn1 | 3960
5 | O=C(NCc1ccco1)c1ccc(Cn2c(=O)c3sccc3n(Cc3ccc(F)cc3)c2=O)cc1 | 5200
6 | COc1ccccc1CCNC(=O)c1c(C)nn(CC(C)C)c1Cl | 4680
7 | N#Cc1ccccc1-n1c(N)c(C(=O)N2CCCC2)sc1=S | 9660
8 | Cc1ccnc2nc(C(=O)Nc3nnc(-c4ccccc4)o3)nn12 | 4840
9 | CC1=C(C(=O)N(C(C)C)C(C)C)CC(CC(=O)NCC2CCCCC2)C(=O)N1Cc1ccccc1 (stereo unspecified) | 5490
10 | COc1ccc(S(=O)(=O)Nc2cccnc2)c(Cl)c1Cl | 3840
11 | CCOC(=O)C1Nc2ccc(C(F)(F)F)cc2C2C=CCC12 (stereo unspecified) | 2760
12 | COc1ccc2oc(N)nc2c1 | 2890
13 | COc1ccc(S(=O)(=O)N2CCC(C(=O)NCc3ccco3)CC2)cc1C | 3590
14 | CC1(C(=O)NCc2ccc3c(c2)OCO3)CCN1C(=O)Cc1cccs1 (stereo unspecified) | 3670
15 | CCCOc1ccc(/C(O)=C2/C(=O)C(=O)N(CCN(C)C)C2c2ccc(OC)c(OC)c2)cc1 (stereo unspecified) | 4510
16 | O=C(Nc1cc(=O)[nH]c2ncnn12)c1ccccc1Cl | 16500 (active)
17 | Cc1ccc(CN2CC(N3CCC(Cc4ccccc4)CC3)CS2(=O)=O)cc1 (stereo unspecified) | 6680
18 | CCOC(=O)c1sc(NC(=O)CSc2nc(C)cc(C(F)(F)F)n2)c(C#N)c1C | 20700 (active)
19 | Cc1ccc(CNC(=O)CSc2nnc3c(n2)[nH]c2ccc(F)cc23)cc1 | 5580
20 | CCN(CC)c1ccc(NC(=O)CCc2nnc3ccc(N4CCCCC4)nn23)c(C)c1 | 4470
21 | C=CCn1c2c(c3ccccc31)CCC2 | 6080
22 | COc1ccc(NC(=O)NCc2ccc3c(c2)OCO3)c(OC)c1 | 5960
23 | Cc1cc(NC(=O)c2cnn3cccnc23)n(-c2ccccc2)n1 | 19500 (active)
24 | CCOC(=O)c1c(C)c(C(=O)NCCc2ccc(S(N)(=O)=O)cc2)c(C)n1CC | 22600 (active)

Row | SMILES | fluorescence intensity
25 | O=C(COC(=O)c1ccc(Cl)nc1)NCc1cccs1 | 4330
26 | COc1cccc(CNc2nc(NCc3cccs3)nc3ccsc23)c1 | 3840
27 | CC(Oc1ccccc1F)C(=O)NN (stereo unspecified) | 2470
28 | Cc1cc(C)cc(Oc2nc3c(C)cccn3c(=O)c2/C=C(\C#N)C(=O)NC2CCS(=O)(=O)C2)c1 (stereo unspecified) | 2120
29 | O=[N+]([O-])c1ccccc1SNc1ccccn1 | 2510
30 | Cc1ccc(C)c(NC(=O)c2ccc3nccnc3c2)c1 | 4320
31 | CCOc1ccc(C(=O)NC2CCN(CC(=O)NCc3cccs3)CC2)cc1 | 4320
32 | CN1CCN(c2ccncc2S(=O)(=O)N2CCCC2)CC1 | 3800
33 | O=C(c1ccc2c(c1)N(Cc1ccc(F)cc1)C(=O)CS2)N1CCOCC1 | 23800 (active)
34 | NC(=O)Nc1cccc(C(F)(F)F)c1 | 23300 (active)
35 | COc1ccc(C(=O)N2CCCCC2c2cc(C(=O)Nc3ccccc3)no2)cc1 (stereo unspecified) | 3670
36 | CC1(C(=O)NS(=O)(=O)c2ccccc2)CCN1C(=O)C/C=C/c1ccccc1 (stereo unspecified) | 3600
37 | COc1ccc(N2C(=O)c3ccccc3NC2c2ccc(OC)c(CN3CCOCC3)c2)cc1 (stereo unspecified) | 4330
38 | CCOc1ccc(C(C)=O)cc1COC(=O)CNC(=O)c1cccs1 | 6570
39 | CCc1ccc2nc(Nc3ncc(C(C)=O)c(C)n3)nc(C)c2c1 | 3620
40 | Cc1onc(-c2ccccc2)c1-c1nnc(COC(=O)c2ccc(N(C)C)cc2)o1 | 3380
41 | CN(Cc1cn(Cc2ccc(C(F)(F)F)cc2)nn1)C1CN(Cc2cn(Cc3ccc(C(F)(F)F)cc3)nn2)S(=O)(=O)C1 (stereo unspecified) | 5810
42 | COc1cc(NC(=O)C2CC(c3ccccc3O)=NO2)c(OC)cc1Cl (stereo unspecified) | 3150
43 | CCOC(=O)C(Sc1ncc(C#N)c(N)n1)C(C)C (stereo unspecified) | 2490
44 | CCOC(=O)Cc1csc(NC(=O)CSc2nnc(-c3cccnc3)n2Cc2ccco2)n1 | 4600
45 | CC(C)NS(=O)(=O)c1ccc(OCC(=O)Nc2ccc3c(c2)OCCO3)cc1 | 4280
46 | CC(C)CCSc1ncnc2c1oc1nc3c(cc12)COC(C)(C)C3 | 23900 (active)
47 | O=C(Nc1cccc2c1CCCC2)c1ccc(F)cc1 | 4040
48 | COc1ccc(N2CCN(C(=O)CCc3nc(-c4ccc(C)cc4)no3)CC2)cc1 | 3440

Row | SMILES | fluorescence intensity
49 | O=S(=O)(NCCNS(=O)(=O)c1ccccc1)c1ccccc1 | 22900 (active)
50 | COc1ccc(OCCNS(=O)(=O)Cc2ccccc2)cc1 | 2820
51 | CC1=C(C(=O)N(C)C)CC(CC(=O)NCCN2CCOCC2)C(=O)N1Cc1ccccc1 (stereo unspecified) | 3750
52 | Cc1c(Cl)cccc1NC(=S)NCC(O)c1ccccc1 (stereo unspecified) | 2920
53 | O=C1c2ccccc2C(=O)N1CCCc1nc(-c2ccccc2)no1 | 21200 (active)
54 | O=S1(=O)CC(N2CCC(Cc3ccccc3)CC2)CN1Cc1ccccc1 (stereo unspecified) | 6300
55 | CC(=O)Oc1ccc(Cn2c(C)c(C(=O)NCc3ccc(C#N)cc3)sc2=O)cc1 | 5590
56 | O=C(Cc1csc(Nc2nc(=S)[nH]c3ccccc23)n1)NCCCN1CCN(c2cccc(Cl)c2)CC1 | 4240
57 | O=C(CSc1nccc(=O)[nH]1)Nc1ccc(N2CCOCC2)c(Cl)c1 | 3800
58 | O=C(CC[C@H]1O[C@@H](n2ccc(=O)[nH]c2=O)[C@H](O)[C@@H]1O)N[C@H](Cc1ccccc1)C(=O)NCc1ccco1 | 4020
59 | CC(=O)Nc1nc(C)c(Cc2ccccc2)c(=O)[nH]1 | 2420
60 | CCOc1ccc(NC(=O)c2cccc3c2C(=O)N(CC2CCCO2)C3)cc1 (stereo unspecified) | 6080
61 | O=C(C1CC(=O)N(C2CCCC2)C1)N1CCC2(CC1)OCCO2 (stereo unspecified) | 21300 (active)
62 | CCCCNC(=O)OC1CC2CC1[C@H]1CCCCN1C2=O (stereo partly specified) | 5740
63 | Cc1cc(Br)cn2c(Cc3ccccc3C(F)(F)F)c(C3CCCCC3)nc12 | 4420
64 | CCC1=C(C(=O)OC)C(c2cc(OC)ccc2OC)C(C#N)=C(N)O1 (stereo unspecified) | 21500 (active)
65 | O=C(c1ccc(CN2CCOCC2)cc1)N1CCN(c2ccccc2F)CC1 | 3620
66 | O=C(c1cc2ccccc2o1)N1CCN(S(=O)(=O)c2ccc(Cl)s2)CC1 | 3540
67 | Cc1cccc(NC(=O)N(Cc2cc3cc(C)cc(C)c3[nH]c2=O)CC2COCCO2)c1 (stereo unspecified) | 11500
68 | Cc1ccc2c(c1)N(CC(=O)NCCc1ccc(Cl)cc1)C(=O)c1cccnc1O2 | 5070
69 | Cc1ccc(COc2ccc(/C=N/NC(=O)CN3CCCCC3)cc2)cc1 | 3530
70 | CCOc1ccc(S(=O)(=O)N2CCCCCC2)c2ccccc12 | 16700 (active)
71 | COC(=O)c1nc(NC(=O)c2ccc(F)cc2)n[nH]1 | 3910
72 | CCc1nc2ccc(C(=O)NC3CCN(Cc4ccccc4)CC3)cn2c1N(CC)CCOC | 3640

Row | SMILES | fluorescence intensity
73 | O=C(CN1CCOCC1)Nc1c(-c2ccccc2)c2cc(Br)ccc2[nH]c1=O | 21300 (active)
74 | COc1ccc(C(C(=O)NC2CCCC2)N(CCCO)C(=O)Cn2nnc(-c3ccc(C)o3)n2)cc1 (stereo unspecified) | 5780
75 | Cc1ccc2[nH]c3c(=O)n(CC(=O)NCCc4ccc(Cl)cc4)ncc3c2c1 | 5710
76 | Cc1ccc(CSc2nnc(-c3cnccn3)n2C)cc1 | 4420
77 | Cc1ccc(S(=O)(=O)NCCNC(C)c2ccc(Br)cc2)cc1 (stereo unspecified) | 3800
78 | Cc1ccc(N(CC(=O)Nc2cccc(N(C)S(C)(=O)=O)c2)S(C)(=O)=O)cc1 | 24500 (active)
79 | Cc1ccc(S(=O)(=O)Nc2ccc3ncccc3c2)cc1 | 22700 (active)
80 | Cc1cn([C@H]2C[C@H](O)[C@@H](/C=C/C(=O)NCCCc3ccccc3)O2)c(=O)[nH]c1=O | 4330
81 | CN(C)C(=O)c1cccc(-c2cnc3c(NC=O)cc(-c4ccc(F)cc4)cn23)c1 | 3680
82 | NS(=O)(=O)c1ccc(NC2=CC(c3ccc(F)cc3)N(c3ccc(S(N)(=O)=O)cc3)C2=O)cc1 (stereo unspecified) | 4340
83 | CCCCn1nnnc1C1(C)CCC(=O)N1Cc1ccc(OC)c(OC)c1 (stereo unspecified) | 5290
84 | O=C(CSc1ncccn1)N1CCCC1 | 5480
85 | COc1ccc(OC)c(CN2C(=O)CCC2(C)C(=O)NC2CCCCCC2)c1 (stereo unspecified) | 23000 (active)
86 | Cc1cc(Cl)ccc1-c1nc(NCCN(C)C)nc2ccsc12 | 2870
87 | C#CCOc1ccccc1/C=C1/C(=O)ON=C1C | 4290
88 | COc1ccc(C2C(C#N)=C(N)Oc3n[nH]c(C)c32)cc1CN1CCN(c2ccc(F)cc2)CC1 (stereo unspecified) | 24200 (active)
89 | COc1c(O)ccc2c1CN1CCc3cc4c(cc3C1C2)OCO4 (stereo unspecified) | 4960
90 | Cc1cccc(NS(=O)(=O)c2cccc(C(=O)NNC(=O)c3ccccc3O)c2)c1 | 3510
91 | COc1ccc(C2CC(c3ccccc3)=NN2C(=O)COC(=O)COc2ccccc2)cc1 (stereo unspecified) | 4620
92 | O=S1(=O)CC(N2CCSCC2)CN1Cc1cn(Cc2cccc(Cl)c2)nn1 (stereo unspecified) | 5080
93 | Cc1nc(Nc2ccc(S(=O)(=O)N3CCCC3)cc2)c2nnn(Cc3ccccc3)c2n1 | 2010
94 | CS(=O)(=O)N(CC(=O)Nc1ccc(Cl)c(Cl)c1)C1CCCCC1 | 21700 (active)
95 | Cc1nc2c(OCc3ccc(Cl)cc3Cl)cccn2c1N(C)CC1CC1 | 3540
96 | COCc1nc2ccccc2n1Cc1ccccc1Br | 20400 (active)
